# Data published in PubChem BioAssay AID1671463 (Sanford-Burnham Center for Chemical Genomics, 2021).
# Screen size: about 370,000 compounds; about 520 (0.14%) were called active. This is one part of a sample in which actives are shown more often than they occur. No stated cut-off is given here; in the data, active means activation above about 40%; inactive means the rest.
# Target: Atrial natriuretic peptide receptor 1 (Homo sapiens) (UniProt P16066)
# Experiment: GC-A stimulated cGMP production enhancers – HEK293 GC-A cells, cGMP TR-FRET, EC30 ANP, primary screen (AID 1671463)
# Conditions: at 10 µM, hits give high values; 0% at EC30 ANP, 100% saturating ANP unless noted
# Sequence of Atrial natriuretic peptide receptor 1 (Homo sapiens) (P16066 whole entry, looked up): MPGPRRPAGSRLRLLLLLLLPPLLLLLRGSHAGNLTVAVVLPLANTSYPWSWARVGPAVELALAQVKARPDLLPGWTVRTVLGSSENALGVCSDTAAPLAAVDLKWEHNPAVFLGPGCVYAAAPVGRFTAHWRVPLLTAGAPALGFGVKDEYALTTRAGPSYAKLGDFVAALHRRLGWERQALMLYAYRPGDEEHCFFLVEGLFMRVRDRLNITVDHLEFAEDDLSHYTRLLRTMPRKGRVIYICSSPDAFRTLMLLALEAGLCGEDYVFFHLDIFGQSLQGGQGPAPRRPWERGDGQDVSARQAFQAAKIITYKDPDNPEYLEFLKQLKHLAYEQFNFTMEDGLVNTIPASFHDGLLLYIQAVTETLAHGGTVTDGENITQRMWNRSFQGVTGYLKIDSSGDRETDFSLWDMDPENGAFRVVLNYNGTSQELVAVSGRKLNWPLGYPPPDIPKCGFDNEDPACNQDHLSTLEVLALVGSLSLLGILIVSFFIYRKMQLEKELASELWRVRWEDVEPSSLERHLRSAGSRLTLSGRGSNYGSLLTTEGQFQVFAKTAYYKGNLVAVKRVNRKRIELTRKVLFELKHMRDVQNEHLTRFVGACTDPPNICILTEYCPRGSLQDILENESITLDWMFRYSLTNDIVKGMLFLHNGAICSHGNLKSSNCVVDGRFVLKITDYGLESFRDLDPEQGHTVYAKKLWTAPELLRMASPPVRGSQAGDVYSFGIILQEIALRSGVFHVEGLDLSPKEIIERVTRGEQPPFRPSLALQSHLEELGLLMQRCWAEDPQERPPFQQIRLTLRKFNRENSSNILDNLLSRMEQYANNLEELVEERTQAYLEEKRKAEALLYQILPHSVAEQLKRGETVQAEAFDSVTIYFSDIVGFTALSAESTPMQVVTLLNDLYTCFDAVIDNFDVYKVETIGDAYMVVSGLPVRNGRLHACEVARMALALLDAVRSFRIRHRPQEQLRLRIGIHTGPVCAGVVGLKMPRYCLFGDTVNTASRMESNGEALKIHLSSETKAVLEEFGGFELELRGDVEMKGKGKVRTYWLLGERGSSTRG
row,SMILES,activation
1,Cc1cccc(N2C(=O)NC(=O)/C(=C\c3cnn(-c4ccccc4)c3)C2=O)c1,54.5% [setting not given] (active)
2,COc1ccc2c(c1)[C@@]13CCCCC1[C@@H](C2)NCC3 (stereo not given in full),2.3% [setting not given] (inactive)
3,Cc1cc(N2CCNC[C@@H]2C)ccc1N1CC[C@H](O)C1,-0.67% (inactive)
4,Cc1ccccc1CCC[C@@H](CC1CCCCC1)CN(C)C(=O)Oc1ccccc1,2.21% (inactive)
5,CO[C@H]([C@H](C)/C=C/N(C)C=O)[C@@H](C)C(=O)CC[C@H](C)[C@H](O)[C@H](C)[C@H]1OC(=O)/C=C/C(C)=C/[C@H](O)[C@H](OC)C[C@@H]2C=CC[C@@H](C[C@H](OC)[C@@]3(CO3)[C@@H](OC)C[C@@H](OC)[C@@H]1C)O2,-33.1% (inactive)
6,COP(=O)(Sc1ccccc1)C(Cc1ccccc1)NC(=O)OCc1ccccc1 (stereo not given),-3.05% (inactive)
7,Nc1ccc([N+](=O)[O-])cc1,1.78% (inactive)
8,CCOC(=O)CC1=C(C(=O)OCC)C2(C(=O)N1)C(C(=O)OC)=C(N)Oc1ccccc12 (stereo not given),-13.7% [setting not given] (inactive)
9,COC(=O)C1=C(c2cc3ccccc3o2)C[C@@H]2CC[C@H]1N2C(=O)NC1CCCCC1,-7.28% (inactive)
10,O=C1NC(=O)N(Cc2ccco2)C(=O)/C1=C\c1ccc(-c2ccc(F)cc2)o1,48.8% [setting not given] (active)
